Here are results for 20 compounds from PubChem BioAssay (NCI).

About 79,000 compounds went through this panel and 15% of them were active in at least one assay; those are over-represented in the sample as a whole. Values without a mark were called inactive. Calls of active or inactive are those of the source. No stated cut-off is given here; in the data, active means growth inhibition above about 70%; inactive means the rest.

Test [1] can be described thus: NCI Yeast Anticancer Drug Screen. Data for the rad50 strain (AID 155).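 Further: 0% = growth of vehicle-only cultures of the same strain.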 Particulars: S. cerevisiae rad50 strain growth inhibition; at 50.0 µM; stronger effect = higher value. The method in brief: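 A DNA repair-deficient yeast mutant serves as the test organism; compound-induced growth inhibition is calculated against vehicle-treated cells.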
Test [2] in a line: NCI Yeast Anticancer Drug Screen. Data for the mec2-1 strain (AID 157). The settings on record: S. cerevisiae mec2-1 strain, at 50.0 µM, stronger effect = higher value. The method in brief:
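Cells of the genetically defined mec2-1 yeast strain are incubated with test compound. Inhibition of growth is calculated against vehicle-treated controls.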

Test [3] in a line: NCI Yeast Anticancer Drug Screen. Data for the sgs1 mgt1 strain (AID 161).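 Further: 0% = growth of cultures given vehicle only.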 Particulars: S. cerevisiae sgs1 mgt1 strain, at 50.0 µM, stronger effect = higher value. The method in brief:
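Mutant yeast exposed to compound; growth scored against vehicle-only wells.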

Test [4] is described as follows: NCI Yeast Anticancer Drug Screen. Data for the cln2 rad14 strain (AID 165).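 Further: 0% = growth equal to vehicle treated cultures.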 The settings on record: S. cerevisiae cln2 rad14 strain, at 50.0 µM, stronger effect = higher value. An outline of the steps:
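The screen exposed genetically defined yeast (cln2 rad14) to test compounds and scored growth inhibition relative to vehicle-treated controls.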

The nature of test [5]: NCI Yeast Anticancer Drug Screen. Data for the bub3 strain (AID 167). Particulars: S. cerevisiae bub3 mutant strain, at 50.0 µM, stronger effect = higher value. The method in brief: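 Inhibition values come from growth of compound-treated mutant yeast normalised to vehicle-treated controls.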
Test [6] in a line: NCI Yeast Anticancer Drug Screen. Data for the mlh1 rad18 strain (AID 175). The settings on record: S. cerevisiae mlh1 rad18 strain growth inhibition; at 50.0 µM; stronger effect = higher value. The method in brief: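 Compound-treated yeast growth, normalised to vehicle controls. Strain bears defined DNA repair mutations.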

For the compound `C=C1CCC2C(C)(CO)C(O)CCC2(C)C1CCC1=CCOC1=O` (stereo not given), the growth inhibition in test [1] is -22.4%; in test [2], -17.6%; in test [3], -3.2%; in test [4], 3.35%; in test [5], -4.4%; in test [6], -8.05%.
Turning to `CC1(C)OC2COC3(CO)OC(C)(C)OC3C2O1` (stereo not given), the growth inhibition in test [1] was -2.2%; in test [2], 20.6%; in test [3] it was 15.4%; in test [4], -65.5%; in test [5], 15.2%; in test [6], 17.4%.
In the case of `C1COC2(C1)CCCO2`, the growth inhibition in test [1] is 21.6%; in test [2], -0.5%; in test [3] it was -27.2%; in test [4], 3.5%; in test [5], 23.2%; in test [6], -2.95%.
For the compound `COC(=O)c1ccc(Cn2ccc(=O)n(Cc3ccc(C(=O)OC)cc3)c2=O)cc1`, the growth inhibition was 63.2% in test [1]; 23.8% in test [2]; 74.6% (active) in test [3]; 30.6% in test [4]; 31.3% in test [5]; 43.1% in test [6].
Regarding `CC(NC(=O)OCc1ccccc1)NC(=O)C(CC(=O)OC(C)(C)C)NC(=O)OC(C)(C)C` (stereo not given), the growth inhibition in test [1] is -26.6%; in test [2] it was -40.5%; in test [3], -24.9%; in test [4] it was -7.3%; in test [5], -30.8%; in test [6], -29.3%.
Consider `O=[N+]([O-])c1nccn1CCCNc1c2ccccc2nc2ccccc12`, for which the growth inhibition in test [1] was 25.1%; in test [2], 7.95%; in test [3], 27.8%; in test [4], 23.1%; in test [5], 6.5%; in test [6], 17.9%.
As for `Oc1ccccc1C=NCCCN=Cc1ccccc1O`, the growth inhibition in test [1] was 12.4%; in test [2], 0.25%; in test [3], 36.5%; in test [4], 15.5%; in test [5] it was 48.8%; in test [6], 21.5%.
In the case of `O=C(/C=C/c1ccccc1)NCC(O)CO` (stereo not given), the growth inhibition is 7.1% in test [1]; -2.95% in test [2]; -3.65% in test [3]; -0.3% in test [4]; 0.5% in test [5]; 11.7% in test [6].
`COc1ccccc1NC(=S)N/N=C/c1cccc(C)n1`: the growth inhibition in test [1] is 9.45%; in test [2], -9.9%; in test [3], 20.1%; in test [4] it was -3.7%; in test [5] it was 5.5%; in test [6], 40%.
On to `O=C(CCC(=O)Nc1ccc(Cl)cc1)CC(=O)c1ccc2ccccc2c1`, for which the growth inhibition in test [1] was -51%; in test [2], -28.9%; in test [3] it was -13.3%; in test [4], 8.4%; in test [5], -31.1%; in test [6], -29.9%.
As for `CN(C)C=Nc1c2c(nc3ccccc13)CCCC2`, the growth inhibition in test [1] was -35.4%; in test [2], -16.4%; in test [3], -8.8%; in test [4] it was 7.4%; in test [5] it was 18.9%; in test [6], 18.4%.
As for `COc1cccc(N2C(=O)[C@H]3[C@H]4CC(C(C)(C)C)CC[C@H]4c4c([nH]c5ccccc45)[C@H]3C2=O)c1` (stereo not given in full), the growth inhibition is 1.65% in test [1]; -18.9% in test [2]; 8.25% in test [3]; 31.7% in test [4]; -9.4% in test [5]; -2.4% in test [6].
On to `NC(C(F)(F)F)(C(F)(F)F)P(=O)(Cc1ccccc1)Cc1ccccc1`, for which the growth inhibition was -8.35% in test [1]; -47.4% in test [2]; -18.7% in test [3]; -13.8% in test [4]; -23.1% in test [5]; 7.85% in test [6].
As to `CN1C(=O)NC(C)(CCOCc2ccccc2)C1=O` (stereo not given), the growth inhibition is 8.85% in test [1]; 0.45% in test [2]; 0.25% in test [3]; -1.25% in test [4]; 6.65% in test [5]; 8.65% in test [6].
As for `NCCCNCCCCN1CCOC1=O`, the growth inhibition in test [1] was 2.8%; in test [2], 1.65%; in test [3], -3.1%; in test [4], -6.6%; in test [5], -11.3%; in test [6] it was -17.9%.
Take `CCN(CC)CCNc1ccc(C)c2sc3ccc(N)cc3c(=O)c12`: the growth inhibition is 30.3% in test [1]; 18.1% in test [2]; 8.9% in test [3]; 28.3% in test [4]; -0.35% in test [5]; 19.8% in test [6].
`NN1CCCC(O)C1` (stereo not given): the growth inhibition is -0.15% in test [1]; -18.4% in test [2]; 4.75% in test [3]; 4.5% in test [4]; 5.1% in test [5]; 5.4% in test [6].
Regarding `NNC(=O)c1n[nH]n(N)c1=S`, the growth inhibition is 22.6% in test [1]; 25.1% in test [2]; 10.9% in test [3]; -8.65% in test [4]; -8.65% in test [5]; 24.2% in test [6].
As for `Nc1n[nH]c(CCCCc2nc(N)n[nH]2)n1`, the growth inhibition in test [1] is -23.2%; in test [2], -24.4%; in test [3], -2.55%; in test [4], -39.8%; in test [5] it was -4.25%; in test [6] it was -1.9%.
As for `CC(C)OC(=O)Nc1ccc(F)c(F)c1`, the growth inhibition in test [1] was 24.9%; in test [2], -16.8%; in test [3] it was 2.6%; in test [4], -2.8%; in test [5], 6.85%; in test [6] it was 20.1%.
